# Values joined by “and” are separate entries in the source; they are usually repeats but may differ in a detail not shown here. Equal values may be shown once. This is part of a sample that, as a whole, favours compounds with a hit. Of some 83,000 tested, about 20% had one in any assay.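 How to read the values: 0–100, growth inhibition (40 = 60% inhibited); 0, no net growth; -100 to 0, cell death (-40 = 40% of starting cells died; -100 = all dead).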 Unmarked numbers belong to inactive results. Active and inactive are the calls of the source.
# System: MOLT-4 leukemia
# Test: NCI-60 one-dose screen, 48 h (100 = growth as untreated, 0 = no growth, -100 = all killed)
# Conditions: 10 µM unless noted
# Protocol: Growth inhibition of the MOLT-4 human tumor cell line is measured as a screen for anti-cancer activity. Cells are grown in 96 well plates and exposed to the test compound for 48 hours. Compounds are tested at a single concentration, which is 10^-5 M for most compounds. The reported endpoint is percent growth (GI% or GIPRCNT), where numbers from 0 - 100% represent growth inhibition, and numbers from -100% - 0 represent cell death. For example, a value of 40 represents 60% growth inhibition. A value of 0 means no net growth occurred over the course of the experiment. A value of -40 indicates 40% of cells at the beginning of the experiment died by the end of the experiment. A value of -100 means all cells are dead at the end of the experiment.
# NCI-60 Human Tumor Cell Lines Screen was performed using the standard one-dose NCI protocol, which is described in more detail at https://dtp.cancer.gov/discovery_development/nci-60/default.htm.
# Compounds with GIPRCNT values below 10 were considered active. Activity score was based on GIPRCNT using the following formula: […]
# Score is 0 for GIPRCNT values of 100 or above, 50 for GIPRCNT values of 0, and 100 for GIPRCNT values of -100.
row,SMILES,growth
1,C#CCOc1ccccc1C(OC(=O)c1ccccc1)C(=O)NC(C)(C)C(C)(C)C (stereo not given),40.6%
2,CCOC(=O)c1c(NC(=O)c2ccc(C(F)(F)F)cc2)sc2c3c(ccc12)OCN(C)C3,-8.7% (active)
3,CCCCSC1=C(Cl)CN(c2ccccc2)C1=O,105%
4,Clc1cccc(/C=N/Nc2nc(N/N=C/c3cccc(Cl)c3)nc(N3CCOCC3)n2)c1,6.04% (active)
5,Cn1c(SCC(=O)c2ccc(F)cc2)nc2ccccc2c1=O,95.8%
6,CN1CC[C@@H]2[C@@]3(C)CC[C@H](O)C(C)(C)[C@@H]3CC[C@@]2(C)[C@]2(C)CC[C@@]3(CO)CCC(C)(C)C[C@@H]3C12 (stereo not given in full),75.4%
7,CCCCOc1ccc(S(=O)(=O)N2CCN(c3nc(C)cc(N4CCOCC4)n3)CC2)cc1,26.1%
8,CCCc1cc2cc(-n3nc(CC)c4c3CC(C)(C)CC4=O)cc(NC3CCC(O)CC3)c2c(=O)[nH]1 (stereo not given),15.3%
9,Clc1ccc2[nH]cc(-c3nn4cc(-c5cccnc5)nc4s3)c2c1,94.5%
10,O=C(CSc1cc[n+](CCCCO)c2ccccc12)n1ccc2ccccc21,95.8%
11,C#CCN(C)CCCOc1ccc(NCc2ccc(C(=O)NO)cc2)cc1Cl,17.3%
12,CCNC(=O)Oc1ccc(/C(=C(/C)c2ccc(OC)cc2)c2ccc(OCCN3CCCCCC3)cc2)cc1,17.2%
13,Cc1ccc2c(n1)C(=O)C(Cl)=C(Nc1ccccc1C(=O)OC(C)(C)C)C2=O,-32.6% (active)
14,Cc1cc(=O)oc2cc(OCCCOc3ccc(/C=C/C(=O)Nc4ccc(Br)cc4)cc3)ccc12,96.4%
15,CCc1cc(OC(=O)N2CCC(N3CCCCC3)CC2)ccc1Nc1cc(-c2ccc(-n3cccn3)cc2)[nH]n1,18.9%
16,Cn1ncc2ncc(-c3ccc4ncc(C#N)c(N5CCc6cc(F)c(Cl)cc65)c4c3)cc21,12.6%
17,CCCCCCCCCC(=O)NC(C)(C)C(=O)N1CCC[C@H]1C(=O)N[C@@H](CC(C)C)C(=O)N[C@@](C)(CC)C(=O)N[C@@H](CCC(N)=O)C(=O)N[C@H](CCC(N)=O)C(=O)NC(C)(C)C(=O)NC(C)(C)C(=O)N[C@@H](CCC(N)=O)C(=O)N[C@H](CC(C)C)C(=O)N[C@H](CO)CC(C)C,-81.5% (active) and -26.1% (active)
18,CNc1sc(S(=O)(=O)NC)nc1S(=O)(=O)c1ccc(C)cc1,100%
19,O=C(/C=C/c1cccc(F)c1)c1cccc(OCCCCOc2cccc(C(=O)/C=C/c3cccc(F)c3)c2)c1,95%
20,Clc1ccc(CSc2nnc(-c3ccc(Cl)cc3)n2-c2ccccc2)cc1,92%

row,SMILES,growth
1,Brc1cc(-c2cc(-c3ccc4c(c3)OCCO4)[nH]n2)cs1,27.8%
2,CC(C)(C)Nc1nc2c(OCCc3ccccc3)cccn2c1-c1ccc([N+](=O)[O-])cc1,18.1%
3,O=C(/C=C/C=C/c1csc(Br)n1)NO,75.3%
4,COc1ccc(-c2nc(C#N)c(N3CCC(S(=O)(=O)N4CCOCC4)CC3)o2)cc1,98.3%
5,CC(=O)c1cc(C(=O)N2c3ccccc3Sc3ccccc32)n2c1ccc1ccccc12,54.7%
6,COc1cc(C(=O)c2cc(C(C)=O)c3c(C)cccn23)cc(OC)c1OC,92.5%
7,Brc1ccc(-c2cc(-c3ccc4c(c3)OCCO4)n[nH]2)s1,19.3%
8,CCOC(=O)c1c(NC(=O)c2ccc(C(F)(F)F)cc2)sc2c(CN3CCN(C)CC3)c(O)ccc12,-36.5% (active)
9,N#Cc1nc(-c2ccc(Cl)cc2)oc1N1CCC(S(=O)(=O)N2CCOCC2)CC1,104%
10,CC(C)[C@H]1c2[nH]c3ccccc3c2C[C@H]2C(=O)N(CCCCCCC(=O)NO)CC(=O)N12,34.6%
11,CC(C)(C)c1cc(NC(=O)Nc2ccc(-c3cn4c5c(sc4n3)CCc3cn(CCCN4CCCCC4)cc3-5)cc2)no1,-10.9% (active)
12,COC(=O)CCSC1=C(C)C(=O)c2ccccc2C1=O,31.8%
13,CC1=C(C)C(=O)C(Nc2cccc(C(F)(F)F)c2)=C(Br)C1=O,-6.02% (active)
14,O=C(Nc1ccccc1)Nc1nc2ccc([N+](=O)[O-])cc2[nH]1,55.7%
15,CC1=Cc2ccccc2OC12C=Cc1ccccc1O2 (stereo not given),99.9%
16,COc1ccc(CC(C)=C(c2ccc(OCCN3CCCC3)cc2)c2ccc(OCCN3CCCC3)cc2)cc1,-60.3% (active)
17,O=C1Nc2ccccc2/C1=N\c1nnc(-c2ccccc2)o1,96.7%
18,Cc1ccc(C(=O)Nc2ccc(CNCCN3CCNCC3)c(C(F)(F)F)c2)cc1C#Cc1cnc2cccnn12,-49.5% (active)
19,C#C[C@]1(O)CC[C@H]2[C@@H]3CC=C4c5sc(N(C)c6ccccc6)nc5CC[C@]4(C)[C@H]3CC[C@@]21C,31.3%
20,CCOC(=O)c1c(NC(=O)c2cccc(C(F)(F)F)c2)sc2c1CCC(=O)C2,36.8%

# From PubChem BioAssay (NCI)
